# The list is not random: actives were taken first. Their share in the collection is about 12%.
# G9a inh – inhibitors of human histone lysine methyltransferase G9a; G9a H3K9 monomethylation, AlphaScreen, 2 h; Potency, µM (doses to about 102 µM), without a hit: top-dose activity, negative = inhibition, actives largely listed as inhibitors; actives 8.8% (n = 350,000); further: potency means the concentration at half of the fitted maximal effect; on the % scale 0 is the no-effect control and ±100 the full control effect; nearly all actives have a fitted effect of over 75% in size
#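 G9a (20 nM) was preincubated 15 min with compound, then reacted 2 h at room temperature with 500 nM biotin-H3K9 peptide and 20 µM SAM. Monomethyl-H3K9 detected by AlphaScreen using anti-H3K9me1 antibody.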
# PLK1 PBD block – blocks phosphopeptide binding to human PLK1 polo-box domain; P53350; Plk1 PBD binding of FITC phosphopeptide, fluorescence polarization; Potency, µM, for the others: max response, negative = inhibition, hits mostly inhibitors; actives 2.8% (n = 360,000); AID 720504; further: potency means the concentration at half of the fitted maximal effect; series mostly up to about 57 µM; on the % scale 0 is the no-effect control and ±100 the full control effect; nearly all actives have a fitted effect of over 65% in size
# PI5P4K alpha inh – inhibitors of human PI5P4K alpha | AID 652105 | actives 1.2% (n = 330,000) | max response, % | P48426 | PI5P4Kalpha enzyme, ADP-Glo luminescence, 60 min; active compounds read low; active means max response of -50% or lower; inconclusive means between -30% and -50%; inactive means -30% or higher; further: value at the top dose of about 77 µM; on the % scale 0 is the no-effect control and ±100 the full control effect
# Target sequence (P48426 whole entry, looked up): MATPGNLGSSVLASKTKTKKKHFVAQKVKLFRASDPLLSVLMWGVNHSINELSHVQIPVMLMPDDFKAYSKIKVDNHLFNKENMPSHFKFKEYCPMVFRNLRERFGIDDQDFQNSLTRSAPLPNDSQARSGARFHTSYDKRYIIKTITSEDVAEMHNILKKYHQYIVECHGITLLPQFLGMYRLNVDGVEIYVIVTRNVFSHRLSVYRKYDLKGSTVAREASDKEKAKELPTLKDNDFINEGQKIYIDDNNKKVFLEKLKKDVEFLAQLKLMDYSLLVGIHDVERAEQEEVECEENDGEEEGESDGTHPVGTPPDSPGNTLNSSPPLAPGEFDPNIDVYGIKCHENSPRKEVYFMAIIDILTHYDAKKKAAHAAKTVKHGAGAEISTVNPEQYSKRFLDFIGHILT
#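 qHTS, 1536-well: enzyme/substrate mix, compound by pin tool, 5 microM ATP final; RT 60 min; ADP-Glo reagents 1 (45 min) then 2 (30 min); luminescence.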
# BAZ2B inh – inhibitors of human BAZ2B bromodomain; AlphaScreen BAZ2B-H3K14Ac peptide displacement; actives 4.4% (n = 360,000); Potency, µM (titrated, usually from 114 µM), for inactives: at the top dose activity change, negative = inhibition, usual class: inhibitors; further: potency means the concentration at half of the fitted maximal effect; on the % scale 0 is the no-effect control and ±100 the full control effect; nearly all actives have a fitted effect of over 60% in size
#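 In this displacement format the biotinylated H3(5-23) peptide acetylated at Lys14 serves as ligand at 50 nM, with BAZ2B at 50 nM in PBS pH 7.4 containing 0.01% Tween-20. Donor and acceptor beads are 10 ug/mL final.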
# JMJD2A Tudor – blocks the human JMJD2A Tudor domain; AlphaScreen JMJD2A-Tudor / H3K4me3 peptide binding; Potency, µM (titrated, usually from 114 µM), inactives show top-dose activity change, negative = inhibition, actives largely listed as inhibitors; actives 4.4% (n = 390,000); AID 504339; further: potency means the concentration at half of the fitted maximal effect; on the % scale 0 is the no-effect control and ±100 the full control effect; nearly all actives have a fitted effect of over 50% in size
# HP1b chromo inh – HP1-beta chromodomain-methylated histone interaction inhibition | actives 0.56% (n = 390,000) | P83916 | AlphaScreen HP1-beta / biotin-H3K9me3 peptide binding | Potency, µM (series often up to 114 µM), inactives show at the top dose activity change, negative = inhibition, usual class: inhibitors; further: potency means the concentration at half of the fitted maximal effect; nearly all actives have a fitted effect of over 70% in size
#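 Compound inhibition of the preformed complex between 50 nM HP1-beta and 50 nM biotinylated H3K9me3 peptide was read by AlphaScreen. Buffer was PBS pH 7.4 with 0.01% Tween-20. Incubations ran 30 min at room temperature, with 10 ug/mL donor/acceptor beads.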
# Active calls of the source: *; ? = inconclusive; nt = no result shown; [ ] = dose if it differs, or a comment. Unless noted, the call rests on the fitted dose curve; in most records, active means well fitted curve in the direction sought with a large enough effect; inconclusive means small, poorly fitted or top-dose-only effect, or another doubt; inactive means no such curve, though single readings can be large; an effect the other way counts as inactive or inconclusive.
SMILES,G9a inh,PLK1 PBD block,PI5P4K alpha inh,BAZ2B inh,JMJD2A Tudor,HP1b chromo inh
Cc1nn(-c2cccc(Cl)c2)c2c1C(c1ccncc1)C(C#N)=C(N)O2 (stereo unspecified),?,?,-16,40µM*,79µM*,?
COc1ccc(-c2onc(C)c2C)cc1S(=O)(=O)NCc1ccco1,0%[59 µM],nt,nt,-25%,-6%,10%
Nc1nc2c(F)cccc2s1,1%,2%,1,0%,-7%,25%
CCN(C[C@H]1N[C@@](Cc2ccccc2)(C(=O)OC)[C@H]2C(=O)N(C)C(=O)[C@@H]12)S(=O)(=O)c1ccc(C(C)(C)C)cc1,nt,-8%,-7,nt,-14%,54%
Cc1ccccc1OCC(=O)N/N=C/c1cccn1C,?,-23%,-1,45µM*,8%[11.4 µM],-18%
Cc1ccc(C2=NN(C(=O)CCC(=O)O)C(c3cn(-c4ccccc4)nc3-c3ccc(C)cc3)C2)cc1 (stereo unspecified),?,?,6,nt,50µM*,-1%
Fc1ccccc1/C=N/n1c(COc2ccccc2)n[nH]c1=S,2.2µM*,24µM*,5,?,32µM*,?
O=C(NCCN1C(=O)S/C(=C/c2cccnc2)C1=O)c1cccs1,23%[12.7 µM],-9%,-9,12%,-14%,59%
Cc1cc2nc(C3CCCCC3)c(Cc3ccccc3)n2c(C)c1Br,nt,-5%,6,nt,nt,nt
CC1(c2ccc(Cl)c(Cl)c2)NC(=S)N2C1NC(=S)N2c1ccccc1 (stereo unspecified),1%[59 µM],-17%,-10,-36%,?,-17%
Oc1cccc(Nc2ccccc2)c1,-4%[0.501 µM],-2%,2,?,-31%,-9%
CCCOC(=O)C1=C(C)N(C)C(=O)NC1c1cc2c(cc1[N+](=O)[O-])OCO2 (stereo unspecified),10µM*,?,-2,?,?,-1%
CN1C(=O)C(=O)/C(=C(/O)c2ccc(Br)cc2)C1c1ccccc1F (stereo unspecified),?,34µM*,-4,-21%,?,26%
CCOC(=O)N1CCN(C(=O)CCCCn2c(=S)[nH]c3ccsc3c2=O)CC1,32µM*,-6%,-24,-32%,?,20%
O=[N+]([O-])c1cc([N+](=O)[O-])c2oc(-c3ccccc3)c(Br)c2c1O,50µM*,8.4µM*,-102*,35µM*,45µM*,?
CCn1c2ccc(C)cc2c2nnc(SCCN3CCOCC3)nc21,45µM*,-29%,8,-9%,-11%,21%
CC1CCC(=O)N(CCOc2ccccc2)CC1 (stereo unspecified),-32%,27µM*,-4,8%,?,9%
CCOC(=O)C1C(=O)N(C(=O)c2cncc(Br)c2)CC1c1ccccc1 (stereo unspecified),?,3µM*,?,-1%,?,?
Cc1cc(C)c(S(=O)(=O)N2CCCCC2CCNC(=O)C(=O)NCc2ccco2)c(C)c1 (stereo unspecified),11%[0.501 µM],-5%,-7,?,?,-13%
COc1cccc(-c2ccc3ncnc(NCCNC(C)=O)c3c2)c1,-22%[0.501 µM],nt,nt,nt,nt,nt
Cc1ccc(/C=N/NC(=O)c2ccc(-c3ccccc3)cc2)o1,21%,-6%,-15,2%,-21%,9%
COc1ccc(CN2CCNC(=O)C2CC(=O)NC2CCCC2)c(C)c1C (stereo unspecified),45µM*,9.5µM*,?,?,20µM*,12%
CCCN(CC(=O)Nc1ccccc1OC)C(=O)c1cc(-c2cccs2)nn1-c1ccccc1,45µM*,1%,0,-3%,-15%,29%
CCOC(=O)c1c(NC(=O)c2cccs2)sc(C(=O)N(C)C)c1C,?,24µM*,-5,2%,-8%,-13%
CC1(C)CC(=O)C2=C(C1)N(c1cccnc1)C(N)=C(C#N)C2c1cccs1 (stereo unspecified),-15%[59 µM],2%,4,-4%,-11%,42%
C=CCOc1c(Cl)cc(CNc2ccc(C)c(Cl)c2)cc1OC,58%[59 µM],nt,nt,9%,nt,nt
COc1ccc(NC(=O)CN2CCN(c3nc(-c4cccc(OC)c4)cs3)CC2)cc1,10µM*,-7%,4,?,?,-20%
CCOC(=O)N1CCN(C(=O)c2nn(C)c3c2CSc2ccccc2-3)CC1,-10%,-10%,5,-4%,-20%,21%
COc1cccc([C@@H]2Oc3ccc(OC)cc3C(=O)[C@H]2OC(=O)NCc2ccc3c(c2)OCO3)c1,45µM*,nt,nt,-19%,nt,nt
